Measurements reported in PubChem BioAssay.
Active and inactive are the calls of the source.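 How the source made its calls: active means viability increase at or above a cutoff of the median across tested compounds plus 3 SD (cut at about 8.5% in these data, passing the limit was not always enough); inconclusive means some gains above the cutoff, reason not given; inactive means the rest.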

assay: viability gain of MRP-1-high H69AR cells under doxorubicin, pilot screen, MRP-1 activator project, CellTiter-Glo, duplicate (AID 807); conditions: H69AR viability with doxorubicin, CellTiter-Glo luminescence; at 10 µM; stronger effect = higher value;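 further: compound pretreatment 18-22 h then 72 h combined with doxorubicin; 0% = doxorubicin alone and 100% = vehicle without doxorubicin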

Row | SMILES | viability increase
1 | CCCCS(=O)(=O)/C=C\C=C/S(=O)(=O)CCCC | -7.95% (inactive)
2 | O=C1C(C=NCc2cccnc2)=C(O)c2ccccc21 | -2.11% (inactive)
3 | O=C(Nc1ccccc1)C1CC(=O)N(C2CCCCC2)C1 (configuration not stated) | 1.42% (inactive)
4 | CC(=O)NC(CCS(C)(=O)=O)C(=O)Nc1cc(Cl)ccc1Cl (configuration not stated) | 0.37% (inactive)
5 | Cc1csc(NC(=O)C(CC(C)C)NS(=O)(=O)c2ccc3c(c2)oc(=O)n3C)n1 (configuration not stated) | -0.77% (inactive)
6 | CCOC(=O)N1CCN(c2c(N3CCOCC3)c(=O)c2=O)CC1 | 0.58% (inactive)
7 | CC(=NCCc1ccccc1)C1=C(O)COC1=O | -2.71% (inactive)
8 | CCOC(=O)C1=C(C)NC(=O)NC1c1ccc(C)o1 (configuration not stated) | -1.92% (inactive)
9 | Nc1c(C(=O)CCC(=O)O)oc2ccc(Cl)cc12 | -2.01% (inactive)
10 | CCOc1ccc(-c2nnc3ccc(SCC(=O)N4CCCCC4)nn23)cc1 | -4.24% (inactive)
11 | O=C(CC1SC(=Nc2ccccc2)N(CCCCO)C1=O)NCc1ccccc1 (configuration not stated) | -2.74% (inactive)
12 | COc1ccc(C)cc1NC(=O)c1cnc2scc(C)n2c1=O | -5.49% (inactive)
13 | COc1ccc(OCc2nnc3n2N=C(c2ccc(OC)cc2)CS3)cc1 | -2.84% (inactive)
14 | O=C(Nc1nnc(-c2ccc(F)cc2)o1)c1ccco1 | -3.74% (inactive)
15 | CC(=O)Nc1c2c(nn1-c1cccc(Cl)c1)CS(=O)C2 (configuration not stated) | -0.33% (inactive)
16 | Cc1cc(NCc2ccco2)nc2cc(O)ccc12 | -5.57% (inactive)
17 | Cc1nnc(NC(=O)CSc2nnc(CNC(=O)c3ccccc3)n2-c2ccccc2)s1 | 0% (inactive)
